# Data published in PubChem BioAssay (Tox21).
# “And” between values parts separate entries of the source, which are not always exact repeats. Identical values can stand only once. Records with an inconclusive call do not appear. Where a call stands in place of a potency, no number is given. The source holds several records for some structures; these can differ, active in one and inactive in another. The source made the active and inactive calls. Unless noted, calls come from the whole dose curve; as a rule, active = well fitted curve in the direction sought with a large enough effect in the repeat runs; inconclusive = weak or mixed curves; inactive = no such curve, though single readings can be large; an effect the other way counts as inactive or inconclusive.
# Assays:
# [1] = qHTS assay to identify small molecule agonists of H2AX (AID 1224845; active = well fitted activation curve with a large enough effect in the signal ratio in the repeat runs, not every such curve was filed as active; the % refers to the signal ratio; note: potency is the fitted concentration of half-maximal effect)
# Method in brief: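 Phospho-H2AX Ser139 measured by HTRF (ex 320 nm; em 665 and 620 nm) after 24 hr antibody incubation. Compounds, 15 concentrations, 0.76% DMSO, were applied to CHO-K1 cells for 3hr at 37C before lysis.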
# [2] = qHTS assay to identify small molecule agonists of the hypoxia (HIF-1) signaling pathway (AID 1224846; active = well fitted activation curve with a large enough effect in the signal ratio in the repeat runs, not every such curve was filed as active; the % refers to the signal ratio)
# Method in brief: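 In ME-180 cells bearing an HRE-bla construct, 17 h treatment with DMSO-dissolved compounds at 37C was followed by CCF4-AM loading to quantify reporter induction.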
# [3] = qHTS assay to identify small molecule agonists of H2AX - cell viability counter screen (AID 1224847; calls by dose curve; note: nearly all actives have a fitted effect of over 30% in size; note: potency is the fitted concentration of half-maximal effect)
# Method in brief: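 Cytotoxicity counter screen in wild-type CHO-K1 cells: a 3 hr compound treatment at 37C across 15 concentrations, followed by CellTiter-Glo luminescence to gauge viable cells.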
# [4] = qHTS RealTime-Glo MT Cell Viability Assay in HepG2 cells - 24 hour (AID 1224867); note: nearly all actives have a fitted effect of over 50% in size; note: potency is the fitted concentration of half-maximal effect
# Method in brief: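 Luminescence read-out: viable HepG2 cells reduce a prosubstrate to a NanoLuc substrate, giving a signal proportional to live cell number. Reads taken at 0, 8, 16, 24, 32 and 40 h of compound exposure at 37 C.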
# [5] = qHTS RealTime-Glo MT Cell Viability Assay in HEK293 cells - 32 hour (AID 1224868); note: nearly all actives have a fitted effect of over 50% in size; note: potency is the fitted concentration of half-maximal effect
# Method in brief: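 Nonlytic real-time viability readout: viable cells convert prosubstrate to NanoLuc substrate, giving luminescence proportional to live cell number. HEK293, 600 cells/well, compound added after 5 h, continuous culture at 37 C.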
# [6] = A CellTox Green Cytotoxicity Assay to monitor cytotoxicity in HEK293 cells - 0 hour (AID 1224869); note: nearly all actives have a fitted effect of over 50% in size
# Method in brief: (§1)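 Homogeneous no-lysis format: HEK293 cell suspension mixed with CellTox Green reagent, seeded, incubated 5 h at 37 C/5% CO2, then dosed by pintool with compound in DMSO.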
# [7] = A CellTox Green Cytotoxicity Assay to monitor cytotoxicity in HEK293 cells - 40 hour (AID 1224871); note: nearly all actives have a fitted effect of over 45% in size; note: potency is the fitted concentration of half-maximal effect
# Method in brief: as §1
# [8] = qHTS RealTime-Glo MT Cell Viability Assay in HepG2 cells - 40 hour (AID 1224870); note: nearly all actives have a fitted effect of over 50% in size; note: potency is the fitted concentration of half-maximal effect
# Method in brief: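 Real-time viability: cells seeded at 600 per well together with NanoLuc and cell-permeant prosubstrate, compounds added after 5 h incubation. Luminescence tracked at 0, 8, 16, 24, 32 and 40 h of exposure.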
# [9] = qHTS assay to identify small molecule antagonists of the estrogen related receptor (ERR) signaling pathway from Tox21 library (AID 1224848); note: nearly all actives have a fitted effect of over 50% in size; note: potency is the fitted concentration of half-maximal effect
# Method in brief: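 ERR cell line, 2,000 cells/well. 6 h settle, then compound (DMSO) added; 18 h at 37 C; ONE-Glo luminescence after 30 min RT.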
# [10] = qHTS assay to identify small molecule agonists of the estrogen related receptor (ERR) signaling pathway from Tox21 library (AID 1224849; calls by dose curve; note: nearly all actives have a fitted effect of over 15% in size); conditions: ERR reporter cell line, ONE-Glo luciferase, 18 h
# Method in brief: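 Reporter cells (ERR, NTP source) treated with Tox21 10K compounds 18 h, 37 C. Readout: ONE-Glo luminescence, 30 min RT.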
# [11] = at 92.4 µM (top of the series) unless noted
Compound,Potency [1],outcome [2],Potency [3],Potency [4],Potency [5],Potency [6],Potency [7],Potency [8],Potency [9],"activity change, positive = activation [10, 11]","activity change, positive = activation ([10]; at 42.5 µM (top of the series))","activity change, positive = activation ([10]; at 92.4 µM (top of the series))"
Clc1nc2ccccc2s1,inactive,inactive,inactive,inactive,inactive,inactive,inactive,,,,,
CCOB(OCC)OCC,inactive,inactive,inactive,inactive,,inactive,inactive,inactive,,,,
COc1ccccc1C=O,inactive,inactive,inactive,inactive,inactive,inactive,inactive,,,,,
OCCCc1cccnc1,inactive,inactive,inactive,inactive,,inactive,inactive,,,,,
O=C1OC(=O)c2ccc3c4c(ccc1c24)C(=O)OC3=O,inactive,inactive,inactive,inactive,inactive,inactive,inactive,inactive,,,,
CC(C)(C)c1cc(CCC(=O)NCCCCCCNC(=O)CCc2cc(C(C)(C)C)c(O)c(C(C)(C)C)c2)cc(C(C)(C)C)c1O,inactive,inactive,inactive,,,inactive,inactive,inactive,,,,
CC(C)OC(=O)c1cc(C(=O)OC(C)C)cc([N+](=O)[O-])c1,inactive,inactive,,inactive,,inactive,,,inactive,-0.42% (inactive),,
CC(C)=C1CC[C@@H](C)CC1=O,inactive,inactive,inactive,inactive,inactive,inactive,inactive,inactive,,,,
C/C=C/c1ccc(OC)c(OC)c1,inactive,inactive,inactive,inactive,inactive,inactive,inactive,inactive,,,,
CC(=O)O[C@@H]1C[C@@H]2CC[C@@]1(C)C2(C)C,inactive,inactive,inactive,inactive,,inactive,inactive,,,,,
CCOCN(C(=O)CS(=O)(=O)O)c1c(C)cccc1CC,inactive,inactive,inactive,inactive,,inactive,inactive,,,,,
CC(=O)C=O,inactive,inactive,inactive,inactive,inactive,inactive,inactive,inactive,,,,
CC1CCCCC1,inactive,inactive,inactive,inactive,inactive,inactive,inactive,inactive,,,,
CCc1ccc(C)nc1,inactive,inactive,inactive,inactive,,inactive,inactive,inactive,,,,
OCCC(O)CO (centres undefined),inactive,inactive,inactive,inactive,inactive,inactive,inactive,inactive,,,,
CCCC(O)C(O)CO (centres undefined),inactive,inactive,inactive,inactive,,inactive,inactive,inactive,,,,
C[C@@H]1CC[C@H]2C(C)(C)[C@H]3C[C@@]12CC[C@@]3(C)O,inactive,inactive,,inactive,inactive,inactive,,inactive,inactive,-6.53% (inactive),,
CCC(C)c1ccccc1 (centres undefined),inactive,inactive,inactive,inactive,inactive,inactive,inactive,inactive,,,,
Cc1cc(=O)[nH]c(=O)[nH]1,inactive,inactive,inactive,inactive,inactive,inactive,inactive,,,,,
C/C=C/CO,inactive,inactive,inactive,inactive,inactive,inactive,inactive,inactive,,,,
CCOC(=O)COc1ccc(C)cc1,inactive,inactive,inactive,inactive,inactive,inactive,inactive,,,,,
NCCCC(O)(P(=O)(O)O)P(=O)(O)O,inactive,inactive,inactive,inactive,,inactive,inactive,inactive,,,,
CC(=O)c1ccccc1N,inactive,inactive,inactive,inactive,,inactive,inactive,inactive,,,,
C=C[C@](C)(O)CC[C@@H]1[C@@]2(C)CCCC(C)(C)[C@@H]2CC[C@@]1(C)O,inactive,,113 µM (active),49 µM (active),21.9 µM (active),inactive,,54.9 µM (active),27.3 µM (active),-46.9% (inactive),,

Compound,Potency [1],outcome [2],Potency [3],Potency [4],Potency [5],Potency [6],Potency [7],Potency [8],Potency [9],"activity change, positive = activation [10, 11]","activity change, positive = activation ([10]; at 42.5 µM (top of the series))","activity change, positive = activation ([10]; at 92.4 µM (top of the series))"
CC1CCCNC1 (centres undefined),inactive,,inactive,inactive,,inactive,inactive,inactive,,,,
CC(C)(C)c1cc(/C=C2\SC(=N)NC2=O)cc(C(C)(C)C)c1O,inactive,,,,49 µM (active),inactive,,,48.6 µM (active),-57.9% (inactive),,
CC(C)c1ccc(O)c(C(C)C)c1,inactive,,89.8 µM (active),inactive,inactive,inactive,21.9 µM (active),inactive,inactive,-4.92% (inactive),,
COc1cc(C(=O)NS(=O)(=O)c2ccccc2C)ccc1Cc1cn(C)c2ccc(NC(=O)OC3CCCC3)cc12,inactive,,inactive,inactive,inactive,inactive,inactive,inactive,inactive,-10.9% [at 42.5 µM] (inactive),,
CCC(C)c1cc([N+](=O)[O-])cc([N+](=O)[O-])c1OC(=O)OC(C)C (centres undefined),inactive,,,54.9 µM (active),,inactive,inactive,,19.3 µM (active),-53.4% (inactive),,
CCCCCCCCCCCCCC[n+]1ccccc1,inactive,,56.6 µM (active),19.5 µM (active),4.9 µM (active),inactive,38.9 µM (active),9.77 µM (active),1.37 µM (active),-77.5% (inactive),,
Cc1c(C)n(Cc2ccccc2)c2ccc(C(=O)OCCN(C)C)cc12,6.19 µM (active),inactive,,,,inactive,,,inactive,-7.81% [at 42.5 µM] (inactive),,
CC(C)(c1cc(Br)c(O)c(Br)c1)c1cc(Br)c(O)c(Br)c1,113 µM (active),,89.5 µM (active),inactive,inactive,inactive,inactive,inactive,54.3 µM (active) and inactive,-21.4% (inactive) and -40.7% (inactive) and -13.4% (inactive),,
CC(CN(C)C)CN1c2ccccc2CCc2ccccc21 (centres undefined),inactive,,inactive,inactive,,inactive,inactive,,,,,
CC(=O)Oc1ccc(C2(c3ccc(OC(C)=O)cc3)C(=O)Nc3ccccc32)cc1,inactive,,inactive,inactive,inactive,inactive,inactive,inactive,inactive,-9.03% [at 42.5 µM] (inactive),,
CCCCC(CC)COC(=O)c1ccc(O)cc1 (centres undefined),inactive,,89.4 µM (active) and 80 µM (active),inactive,,inactive,43.5 µM (active) and 21.9 µM (active),inactive,,,,
COC(=O)C1=C(C)NC(C)=C(C(=O)OCCCN2CCC(c3ccccc3)(c3ccccc3)CC2)C1c1cccc([N+](=O)[O-])c1 (centres undefined),inactive,,,,10.7 µM (active),inactive,inactive,,10.6 µM (active),-67.7% [at 42.5 µM] (inactive),,
O=C(Nc1ccc(Cl)cc1)Nc1ccc(Cl)c(C(F)(F)F)c1,inactive,,22 µM (active),,4.77 µM (active),inactive,,,3.76 µM (active),-40.9% [at 42.5 µM] (inactive),,
CNC(=S)NN,89.8 µM (active),,inactive,inactive,,inactive,,inactive,13.7 µM (active),-71.8% (inactive),,
CCCCCCCC/C=C\CCCCCCCC(=O)NCc1ccc(O)c(OC)c1,inactive,,inactive,inactive,2.68 µM (active),inactive,inactive,inactive,,-18.5% [at 42.5 µM] (inactive),,
CCCCCCCOC(=O)c1ccc(O)cc1,inactive,,101 µM (active),inactive,24.6 µM (active) and 21.9 µM (active),inactive,inactive and 24.5 µM (active),inactive,,,,
NC(=O)c1nc(-c2cccc(-c3cc(F)ccc3OCC(F)(F)C(F)(F)F)c2)n[nH]1,inactive,,101 µM (active),inactive,,inactive,,inactive,17.2 µM (active),-59.7% (inactive),,
CCN(CC)CCNc1ccc(CO)c2sc3ccccc3c(=O)c12,inactive,,inactive,23.9 µM (active),,inactive,23.9 µM (active),21.3 µM (active),13.3 µM (active),-56.6% [at 42.5 µM] (inactive),,
C=CC(=O)OCCN(CC)CC,inactive,,inactive,inactive,inactive,inactive,inactive,inactive,,,,
C[C@H]1O[C@@H](O[C@H]2[C@@H](O)C[C@H](O[C@H]3[C@@H](O)C[C@H](O[C@H]4CC[C@@]5(C)[C@H](CC[C@@H]6[C@@H]5C[C@@H](O)[C@]5(C)[C@@H](C7=CC(=O)OC7)CC[C@]65O)C4)O[C@@H]3C)O[C@@H]2C)C[C@H](O)[C@@H]1O,inactive,,inactive,inactive,61.7 nM (active) and 54.3 nM (active),inactive,inactive,,inactive,,-72.5% (active),-71.3% (inactive)
CCCC(CC)CCCCCCCN (centres undefined),inactive,,103 µM (active),inactive,,inactive,50.2 µM (active),inactive,,-20.1% (inactive),,
Clc1ccc(C(c2ccccc2Cl)C(Cl)Cl)cc1 (centres undefined),113 µM (active),,101 µM (active),inactive,,inactive,inactive,,,,,
Oc1ccc(-c2ccccc2)c(Cl)c1,inactive,,89.8 µM (active),inactive,24.5 µM (active),inactive,,inactive,,,,
